Sampled rows, rich in hits. Any-hit rate of the full collection: about 9.3%.
FMDV inh – High Throughput Screening for Foot and Mouth Disease Virus Antivirals | Potency, µM (doses to about 57.9 µM), for inactives: at the top dose activity change, negative = inhibition, usual class: inhibitors | AID 1159524, 2015 | FMDV antiviral cell-based qHTS | actives 1.2% (n = 410,000); calls by dose curve; tested in HEK293T cells; further: read-out not given here; potency means the concentration at half of the fitted maximal effect; nearly all actives have a fitted effect of over 45% in size
HCMV antiviral – qHTS Assay for inhibitors of the human cytomegalovirus (HCMV). HFF cells, HCMV-luciferase reporter, 72 h; active compounds read low. activity change, negative = inhibition, % at 57.5 µM. actives 4.5% (n = 410,000). AID 1259415, 2018; in the data active means activity change below about -60%; inconclusive means no clear call, values can overlap the other calls; inactive means above about -39%
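Luciferase read-out from HCMV-luciferase-infected HFFs (MOI 1 PFU/cell) 72 h post infection at 37C; compounds added after 16 h cell attachment; activity normalized between buffer-only basal and Salinomycin (10uM) inhibitor controls.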
Vaccinia mCherry – qHTS for Stage-Specific Inhibitors of Vaccinia Orthopoxvirus: mCherry Reporter Primary qHTS | Vaccinia virus mCherry reporter infection, fluorescence | Potency, µM (highest dose often 36.5 µM), for inactives: at the top dose activity change, negative = inhibition, most hits filed as inhibitors | actives 0.63% (n = 310,000) | AID 720579, 2013; calls by dose curve; tested in A549 cells; further: potency means the concentration at half of the fitted maximal effect; nearly all actives have a fitted effect of over 35% in size
Vaccinia Venus – qHTS for Stage-Specific Inhibitors of Vaccinia Orthopoxvirus: Venus Reporter Primary qHTS | AID 720580, 2013 | Vaccinia virus Venus reporter expression, fluorescence | Potency, µM (series often up to 36.5 µM), without a hit: at the highest dose activity change, negative = inhibition, usual class: inhibitors | actives 0.46% (n = 330,000); calls by dose curve; tested in A549 cells; further: potency means the concentration at half of the fitted maximal effect; nearly all actives have a fitted effect of over 30% in size
Sm TGR block – qHTS Assay for the Inhibitors of Schistosoma Mansoni Peroxiredoxins; purified TGR, DTNB reduction, TNB absorbance 405 nm; Potency, µM (highest dose often 114 µM), inactives show at the highest dose activity change, negative = inhibition, hits mostly inhibitors; actives 3% (n = 360,000); AID 485364, 2010; further: potency means the concentration at half of the fitted maximal effect; nearly all actives have a fitted effect of over 60% in size
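Kinetic colorimetric format: TGR-catalysed, NADPH-driven DTNB reduction monitored via TNB absorbance. Enzyme dispensed at 20 nM; compound exposure 15 min at room temperature before reaction start.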
HCV inh – qHTS Assay for Inhibitors of Hepatitis C Virus (HCV); Huh7.5.1 HCVcc-Cre infection, luciferase reporter, 44 h; Potency, µM (series often up to 41.8 µM), for inactives: top-dose activity change, negative = inhibition, most hits filed as inhibitors; AID 651820, 2012; actives 3.4% (n = 340,000); further: potency means the concentration at half of the fitted maximal effect
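Whole-lifecycle infectious HCVcc-Cre system; cells 1,000/well, compound then virus (~0.5 moi) added 4 h after plating, 44 h culture. Luciferase read 15 sec following 15 min substrate incubation, room temp.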
The depositor's hits bear a star; [ ] = remark or other dose. Unless noted, the call rests on the fitted dose curve; in most records, active means well fitted curve in the direction sought with a large enough effect; inconclusive means small, poorly fitted or top-dose-only effect, or another doubt; inactive means no such curve, though single readings can be large; an effect the other way counts as inactive or inconclusive. On the % scale 0 is the no-effect control and ±100 the full control effect.

`Cc1c(/C(O)=C2/C(=O)C(=O)N(CCN3CCOCC3)C2c2ccccn2)cnn1-c1ccccc1` (stereo not given) gave FMDV inh 1.41µM*, HCMV antiviral -78.2*, Vaccinia mCherry -8.6%, Vaccinia Venus 0.7%, Sm TGR block 22.4µM* and HCV inh 2.6%.
Screening Nc1nc(SCc2ccc(Cl)cc2Cl)nc2nc3c(cc12)CCCC3 returned FMDV inh -19.5%, HCMV antiviral inconclusive, Vaccinia mCherry inconclusive, Vaccinia Venus inconclusive, Sm TGR block -7.2% and HCV inh 8.91µM*.
O=c1c2cc(NC(=S)NC3CCCCC3)ccc2nc2n1CCCCC2 was read as FMDV inh -26.6%, HCMV antiviral -79.5*, Vaccinia mCherry -12.5%, Vaccinia Venus -14.1%, Sm TGR block -5.2% and HCV inh inconclusive.
Cc1ccc(NC(=O)Nc2nnc(SCC(=O)N(C(C)C)C(C)C)s2)cc1 was read as FMDV inh 0.0%, HCMV antiviral -79.7*, Vaccinia mCherry -4.4%[7.34 µM], Vaccinia Venus -12.7%[7.34 µM] and Sm TGR block 2.9%.
`Cc1cccc(C)c1NC(=O)C(c1ccc([N+](=O)[O-])cc1)N(C)C(=O)c1ccccn1` (stereo not given) gave FMDV inh -15.4%, HCMV antiviral inconclusive, Vaccinia mCherry -0.8%, Vaccinia Venus 1.0%, Sm TGR block 2.9% and HCV inh 4.3%.
Screening O=C1NC(=Nc2ccccc2)S/C1=C\C=C\c1ccco1 returned FMDV inh 30.6%, HCMV antiviral 49.7, Vaccinia mCherry -8.2%, Vaccinia Venus -15.9%, Sm TGR block 11.2µM* and HCV inh inconclusive.
O=C(CCNS(=O)(=O)c1ccc(Br)cc1)NCc1ccco1 was read as FMDV inh -2.0%, HCMV antiviral -4.4, Vaccinia mCherry -11.1%, Vaccinia Venus -11.1%, Sm TGR block -5.1% and HCV inh -4.7%.
`O=[N+]([O-])c1nn(-c2ccc3c(c2)OCCO3)n(O)c1=Nc1ccc(Cl)cc1` gave HCMV antiviral -90.6*, Vaccinia mCherry -28.7%, Vaccinia Venus -21.1%, Sm TGR block 35.5µM* and HCV inh 7.08µM*.
Screening Cc1ccc(-n2c(-c3ccccc3)c[n+]3c2CCC3)cc1 returned FMDV inh inconclusive, HCMV antiviral -94.7*, Vaccinia mCherry -14.1%, Vaccinia Venus 4.6% and HCV inh -28.9%.
COc1ccc(CN(CC(=O)NCCC(C)C)C(=O)CCC(=O)Nc2nccs2)cc1 was read as FMDV inh 22.3%, HCMV antiviral 43.2, Vaccinia mCherry -4.4%, Vaccinia Venus -6.1%, Sm TGR block 2.6% and HCV inh 7.6%.
`Cc1nc(C)c(C(=O)OCC(=O)Nc2ccccc2SCC#N)s1` gave FMDV inh inconclusive, HCMV antiviral 45.9, Vaccinia mCherry -7.5%, Vaccinia Venus 10.4%, Sm TGR block -16.8% and HCV inh 0.3%.
For Cc1nnsc1C(=O)Oc1ccccc1Cl the results were FMDV inh -9.2%, HCMV antiviral -1.0, Vaccinia mCherry -13.9%, Vaccinia Venus -5.3% and Sm TGR block 44.7µM*.
`COc1ccccc1/C=C/c1nc(S(=O)(=O)c2ccccc2)c(N(C)C)o1` gave FMDV inh -14.1%, HCMV antiviral 2.0, Vaccinia mCherry -19.2%, Vaccinia Venus -11.3%, Sm TGR block 10µM* and HCV inh inconclusive.
`COc1ccc(-c2[nH]ncc2-c2cnc(C)s2)c(O)c1` gave HCMV antiviral -25.7, Vaccinia mCherry -11.2%, Vaccinia Venus 0.8%, Sm TGR block 6.2% and HCV inh -16.2%.
Screening COc1ccc(-c2noc(CCC(=O)NCCN(C)Cc3ccccc3)n2)cc1 returned FMDV inh -21.2%, HCMV antiviral -14.0, Vaccinia Venus 4.5%, Sm TGR block 89.1µM* and HCV inh -15.2%.
O=C(CCl)NC(=O)NC12CC3CC(CC(C3)C1)C2 was read as FMDV inh inconclusive, HCMV antiviral -99.2*, Vaccinia mCherry inactive, Vaccinia Venus -6.5%, Sm TGR block 8.91µM* and HCV inh 1.0%.
Screening Cc1ccc(C2C(C(=O)c3cccs3)=C(O)C(=O)N2CCN2CCOCC2)o1 (stereo not given) returned FMDV inh 50.3%, HCMV antiviral 28.9, Vaccinia mCherry -16.0%, Vaccinia Venus -10.6%, Sm TGR block 20µM* and HCV inh 9.4%.
`COc1ccc(C(=O)CSc2nnc(Cn3cnc4ccccc43)o2)cc1` gave FMDV inh inconclusive, HCMV antiviral inconclusive, Sm TGR block 0.3% and HCV inh 2.24µM*.
O=C(/C=C/c1ccccc1)c1ccc(O[C@H]2OC(CO)C(O)C(O)C2O)cc1O (stereo not given in full) was read as FMDV inh 15.2%, Vaccinia mCherry -11.0% and Vaccinia Venus -7.6%.
`C=CCN(c1ccccc1OC)S(=O)(=O)c1ccc(Cl)c(C(=O)NCc2ccco2)c1` gave FMDV inh 0.0%, HCMV antiviral -15.9, Vaccinia mCherry -15.0% and Vaccinia Venus -20.9%.
Screening Cc1ccc(NC(=O)c2cc(-c3cccs3)nc3ccccc23)c(C)c1 returned FMDV inh inconclusive, HCMV antiviral 7.3, Vaccinia mCherry -11.2%, Vaccinia Venus -1.8% and Sm TGR block 4.9%.
Screening Cn1c(=O)oc2cc(S(=O)(=O)N3CCCC(C(=O)Nc4ccccn4)C3)ccc21 (stereo not given) returned FMDV inh inconclusive, HCMV antiviral -23.1, Vaccinia mCherry 14.1%, Vaccinia Venus -3.9%, Sm TGR block -15.6% and HCV inh -27.9%.
`CC(C)(C)NC(=O)C1c2ccccc2OCC(=O)N1Cc1ccccc1` (stereo not given) gave FMDV inh 0.0%, HCMV antiviral -8.1, Vaccinia mCherry 4.5% and Vaccinia Venus 0.2%.
Screening Cc1ccc(-n2ncc(C(=O)NCCCN3CCCCC3)c2C2CCN(C(=O)OC(C)(C)C)CC2)cc1 returned FMDV inh -18.6%, HCMV antiviral active, Vaccinia mCherry -14.9%, Vaccinia Venus -13.9% and Sm TGR block -9.3%.
`c1cncc(CNc2ncnc3sc4c(c23)CCCC4)c1` gave FMDV inh -22.6%, HCMV antiviral inconclusive, Vaccinia mCherry -18.0%, Vaccinia Venus -14.2%, Sm TGR block -0.3% and HCV inh inconclusive.
CCN(CC)S(=O)(=O)c1ccc2c(c1)nc(CCC(=O)Nc1ccccc1Cc1ccccc1)n2CC was read as FMDV inh -18.2%, HCMV antiviral inconclusive, Vaccinia mCherry -3.6%, Vaccinia Venus -19.2%, Sm TGR block -0.8% and HCV inh 10µM*.
For O=C(NCC1CCOCC1)c1cccc2c(-c3cccnc3)coc12 the results were FMDV inh -26.0%, HCMV antiviral -26.8, Vaccinia mCherry 6.2% and Vaccinia Venus 1.8%.

Screening data: PubChem BioAssay, National Center for Advancing Translational Sciences (NCATS)
